Assay results: PubChem BioAssay AID1851 (National Center for Advancing Translational Sciences (NCATS), 2009)
Out of some 16,000 compounds screened, about 4,000 (25%) were called active. Inconclusive results (about 26%) are left out. Calls come from the whole dose curve; as a rule, active = well fitted curve in the direction sought with a large enough effect; inconclusive = small, poorly fitted or top-dose-only effect, or effect the other way; inactive = no such curve, though single readings can be large or run the other way. Only a sample is shown.

Each molecule was assayed against Cytochrome P450 2C9 (Homo sapiens) (UniProt P11712) (assay: Cytochrome panel assay with activity outcomes). Conditions: recombinant CYP, pro-luciferin dealkylation, luminescence, p450-cyp2c9; series mostly up to 57.1 µM; activity, negative = inhibition: at the top concentration.
% is set by controls: 0 for no effect and ±100 for the full control effect.

Chain of Cytochrome P450 2C9 (Homo sapiens) (P11712 whole entry, looked up): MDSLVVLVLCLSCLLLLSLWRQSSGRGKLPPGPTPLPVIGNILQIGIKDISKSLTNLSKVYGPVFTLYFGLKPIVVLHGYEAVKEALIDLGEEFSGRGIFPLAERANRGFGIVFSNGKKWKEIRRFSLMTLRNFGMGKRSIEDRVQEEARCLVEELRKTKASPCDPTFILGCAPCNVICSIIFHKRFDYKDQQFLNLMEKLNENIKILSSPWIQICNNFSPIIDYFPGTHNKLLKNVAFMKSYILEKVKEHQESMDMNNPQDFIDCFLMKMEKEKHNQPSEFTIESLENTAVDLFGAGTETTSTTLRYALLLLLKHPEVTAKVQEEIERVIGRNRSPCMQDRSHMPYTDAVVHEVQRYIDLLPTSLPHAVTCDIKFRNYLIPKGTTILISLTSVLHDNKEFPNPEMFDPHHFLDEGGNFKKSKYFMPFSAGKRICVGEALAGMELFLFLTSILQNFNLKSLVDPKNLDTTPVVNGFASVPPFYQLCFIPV

activity, negative = inhibition, inactive:
Cc1noc(C)c1-c1ccc2ncnc(N3CCN(C)CC3)c2c1 -6.38% [at 2.29 µM]
COc1ccc(-c2cc(C(=O)Nc3cnn(Cc4ccccc4C)c3)no2)cc1OC -8.16%
CCNc1ncc2nc(-c3cn(C)c4ccccc34)c(=O)n(Cc3cccc(OC)c3)c2n1 -16.9%
Cn1cc(-c2nc3cnc(Oc4ccccc4)nc3n(Cc3cccs3)c2=O)c2ccccc21 7.76%
Cc1cc(=O)oc(C)c1C(=O)NCc1ccccc1 -11.3%
COc1ccccc1OCc1ccc(C(=O)N(C)C)o1 -18%
COc1ccccc1-c1nccc(NCc2cccc(C)c2)n1 -8.67% [at 2.29 µM]
COc1ccc(CCNC(=O)Cn2cnc3c2c(=O)n(C)c(=O)n3C)cc1OC -21%
CN(C)c1cc(=O)n2c(n1)SCCC2 -4.22%
CNc1nc(-c2ccoc2)nc2ccccc12 13% [at 2.29 µM]
Cn1c(=O)c(-c2ccc(Cl)cc2)nc2cnc(OCc3ccccc3)nc21 9.78%
COc1ccc(C2(C(=O)N3CCOCC3)CCCC2)cc1 -17.7%
CCN1C(=O)[C@H]2[C@H]3[C@H](O)[C@H](O)C/C(=N/NC(=O)OCc4ccccc4)[C@@H]3CC[C@@H]2C1=O -4.03% [at 11.4 µM]
O=C1[C@@H]2[C@@H](C(=O)N1c1ccc(OCc3ccccc3)cc1)[C@@H]1c3ccccc3[C@@H]2[n+]2ccccc21 0.978% [at 11.4 µM]
CCN1C(=O)[C@H]2[C@H]3[C@H](O)[C@H](O)C/C(=N/NC(=O)OCc4ccccc4)[C@H]3CC[C@@H]2C1=O -10.2% [at 11.4 µM]
Nc1ncnc2c1nc(-c1ccccc1)n2[C@H]1O[C@@H](CO)[C@@H](O)[C@H]1O 9.27% [at 11.4 µM]
Cc1n[nH]c(C)c1S(=O)(=O)N1CCC(C(=O)O)CC1 -2.96%
O=C(CNS(=O)(=O)c1ccc(Br)s1)N1CCC(N2CCCCC2)CC1 -20.1%
c1ccc(-n2ncc3c2ncn2cnnc32)cc1 -3.21%
COc1ccc(CNC(C)(C)C)cc1Cl 0.0327%
COc1ccccc1CN1CC2(CCN(C(=O)c3ccncc3)CC2)C1 2.75%
Fc1ccc(Nc2ncncc2-c2ccccc2C(F)(F)F)cc1 -4.04% [at 2.29 µM]
NS(=O)(=O)c1cc2c(cc1Cl)=NC(CCC(=O)O)=NS=2(=O)O 3.24% [at 11.4 µM]
C1CCc2c(nc3nnnn3c2NC2CCCC2)C1 -36.8%
O=C(O)[C@@H](Cc1c[nH]c2ccccc12)C(=O)NO -10.3% [at 11.4 µM]
O=c1c(-c2ccc(F)cc2)nc2cnc(Nc3ccccc3)nc2n1Cc1cccs1 -6.62%
Cc1ccc(S(=O)(=O)Oc2cc(N)c3c(n2)CCC3)cc1 20.5% [at 11.4 µM]
Cc1ccc2[nH]c3nc(CCCn4ccnc4-c4ccccc4)nnc3c2c1 -17.6% [at 11.4 µM]
CCc1ccc(OCCCC(=O)Nc2ccc(N3CCCCC3)cc2)cc1 -21.4%
Cn1cccc1C(=O)N1CCC2(CC1)CCN(c1cccc(-c3ccccc3)c1)CC2 9.6%
COc1cccc2c1[C@@H]1CN(CCCCn3c(=O)[nH]c4c(sc5ncc(-c6ccccc6)nc54)c3=O)C[C@H]1CO2 -12%
O[C@H](C[C@@H]1CCCCN1)c1ccc2c(c1)oc1ccccc12 -4.01% [at 11.4 µM]
N#CC(C#N)=CNCCN1CCN(C=C(C#N)C#N)CC1 5.25% [at 11.4 µM]
CC(=O)N1CCN(S(=O)(=O)c2ccccc2)C1c1ccccc1 (stereo unspecified) -23.8%
Nc1nc(C(=O)O)c(N=Nc2ccccc2)c(=O)[nH]1 -0.919% [at 11.4 µM]
N=c1ccn2c(n1)O[C@H]1[C@@H](OP(=O)(O)O)[C@H](CO)O[C@H]12 5.28% [at 11.4 µM]
Oc1ccc([C@@H]2CNCCc3c2cc(O)c(O)c3Cl)cc1 -2.43%

AC50, active:
COc1ccc2c(Cl)c(C(=O)NCCCn3ccnc3)sc2c1Cl 0.891 µM
CCC/C=C(\CCC)C(NC(=O)c1ccc(C(=O)OC)cc1)c1ccc(C(=O)OC)cc1 (stereo unspecified) 2 µM
CN1CCN(c2ncc3nc(CCc4ccccc4)c(=O)n(Cc4cccs4)c3n2)CC1 25.1 µM
CC1Cc2ccccc2N1C(=O)Cn1c(=O)cc(O)c2ccccc21 (stereo unspecified) 14.1 µM
Cc1ccc(C(=O)O/N=C\c2ccc(N3CCCCC3)c([N+](=O)[O-])c2)cc1 2.24 µM
Cc1ccccc1NC(=S)NC(=O)c1cc(-c2ccccc2)nc2ccccc12 3.55 µM
Cc1cc2cc3c(cc2nc1SCC(=O)Nc1c(C)cccc1C)CCC3 4.47 µM
Cc1ccc(/C=C2\Sc3ccccc3C2=O)s1 3.55 µM
CO/N=C(/CNC(=O)c1cccc(Cl)c1)c1ccc(Cl)cc1 3.55 µM
O=c1c(-c2ccc(O)cc2)coc2cc(O)ccc12 6.31 µM
CC(C)CC1NC(=S)N(C2CCCCC2)C1=O (stereo unspecified) 17.8 µM
O=C(CSc1nnc(COc2ccccc2)n1-c1ccccc1)c1ccccc1 10 µM
CCOC(=O)c1cc(-c2ccc(Cl)cc2)nc2c1c(C)nn2CCC#N 10 µM
COc1ccc(N2CC(C(=O)Nc3cc(C)on3)CC2=O)cc1 (stereo unspecified) 14.1 µM
Clc1ccc2c(c1)C1=C(C(c3ccncc3)O2)C(c2ccc(Br)cc2)n2ncnc2N1 (stereo unspecified) 1.41 µM
CCc1c(C)nc2ncnn2c1NCCc1ccc(OC)cc1 1.58 µM
COc1ccc(-c2nc(-c3ccccc3)c(-c3cc([N+](=O)[O-])ccc3C)[nH]2)cc1O 10 µM
N#Cc1c(-c2ccccc2)nc(-c2ccccc2)[nH]c1=O 0.316 µM
O=S(=O)(N/N=C/c1ccc2c(c1)OCCO2)c1ccc(Cl)cc1 1.41 µM
CCCC(=O)N1c2ccccc2C(N(C(C)=O)c2ccccc2)CC1C (stereo unspecified) 3.98 µM
CCCc1ccc(C2C3=C(CC(C)(C)CC3=O)NC3=C2C(=O)c2ccccc23)cc1 (stereo unspecified) 7.94 µM
CCC(Sc1nc2cc3c(cc2c(=O)n1Cc1ccco1)OCO3)C(=O)Nc1ccccc1OC (stereo unspecified) 0.631 µM
COc1cccc(Cn2c(=O)c(-c3cccs3)nc3cnc(OC)nc32)c1 3.16 µM
Cc1cccc(N(CC(=O)NC2CCCC2)C(=O)c2cc3cc4cccc(C)c4nc3s2)c1C 0.794 µM
